Measured values reported in PubChem BioAssay (NCATS).
Records with an inconclusive call do not appear. Activity calls are given as the source filed them. Unless noted, calls follow the shape of the full dose curve.

Tests used:
[1] = target: Estrogen receptor (Homo sapiens) (UniProt P03372); assay: qHTS assay for small molecule antagonists of estrogen receptor alpha signaling (AID 588513; active = well fitted curve in the direction sought with a large enough effect in the signal ratio, with a control signal flat, not every such curve was filed as active; the % refers to the signal ratio; also: potency is read from the fitted curve at half-maximal effect)
Method in brief: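 ER-alpha-UAS-bla GripTite HEK 293 cells in 2% charcoal/dextran-treated FBS medium; compounds titrated (1:2, duplicate), then stimulated with 0.5 nM 17-beta-estradiol for 18 h at 37C. CCF4 beta-lactamase fluorescence; Hill-fit IC50 and efficacy.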

[2] = target: Estrogen receptor (Homo sapiens) (UniProt P03372); assay: qHTS assay for small molecule agonists of estrogen receptor alpha signaling (AID 588514); also: nearly all actives have a fitted effect of over 70% in size; also: potency is read from the fitted curve at half-maximal effect;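 as to activation: 0% = vehicle only and 100% = reference agonist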
Method in brief: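 Cells were plated at 5000/well, incubated 4 hrs at 37 C, dosed with compound titration series, incubated 18 hrs at 37 C, loaded with CCF4 dye for 2 hrs at RT, then fluorescence was read.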

[3] = target: Peroxisome proliferator-activated receptor gamma (Homo sapiens) (UniProt P37231); assay: qHTS assay for small molecule agonists of peroxisome proliferator-activated receptor gamma signaling (AID 588536; active = well fitted curve in the direction sought with a large enough effect in the signal ratio, with a control signal flat, not every such curve was filed as active; the % refers to the signal ratio;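 also: 0% = DMSO basal wells and 100% = rosiglitazone at 2 µM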)
Method in brief: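 Test agents, titrated, stimulated HEK293 UAS-bla cells overnight (16 h, 37 C). Substrate CCF4 was then added for two hours at room temperature before fluorescence reading.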

[4] = target: Peroxisome proliferator-activated receptor gamma (Homo sapiens) (UniProt P37231); assay: qHTS assay for small molecule antagonists of peroxisome proliferator-activated receptor gamma signaling (AID 588537; active = well fitted inhibition curve with a large enough effect in the signal ratio, with a control signal flat, not every such curve was filed as active; the % refers to the signal ratio;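 also: reporter cells co-stimulated with 50 nM rosiglitazone agonist during compound treatment; % of control where 0% means no effect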)
Method in brief: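 We seeded GeneBLAzer HEK293 reporter cells at 3000 per well, allowed 6-6.5 h attachment at 37 C, then co-treated with test compound titrations and 50 nM rosiglitazone overnight (16 h). Inhibition was quantified from 460/530 nm emission ratios.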

[5] = qHTS assay for small molecule agonists of the antioxidant response element (ARE) signaling pathway (AID 651741; active = well fitted activation curve with a large enough effect in the signal ratio; the % refers to the signal ratio; also: potency is read from the fitted curve at half-maximal effect; as to activation: % of control where 0% means no effect)
Method in brief: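 Compounds in DMSO are pinned onto HepG2 ARE-bla cells (2,000/well) that were preincubated 5 h; plates stay 16 h at 37 C, then beta-lactamase activity is detected with LiveBLAzer B/G substrate by fluorescence.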

[6] = target: Glucocorticoid receptor (Homo sapiens) (UniProt P04150); assay: qHTS assay for small molecule agonists of glucocorticoid receptor signaling (AID 588532; active = well fitted curve in the direction sought with a large enough effect in the signal ratio, with a control signal flat; the % refers to the signal ratio;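 also: 100% = dexamethasone at 0.1 µM and 0% = DMSO only wells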); details: HeLa MMTV-bla, beta-lactamase ratio, agonist, 18 h; stronger effect = higher value; percent of dexamethasone control, DMSO zero
Method in brief: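 MMTV-bla HeLa, beta-lactamase reporter; medium with 1% charcoal/dextran-stripped FBS; cpds up to 92 uM, 18 h, 37 C; CCF4 readout 460/530 nm; Hill fit → EC50, efficacy vs 0.1 uM dexamethasone = 100%.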

[7] = target: Glucocorticoid receptor (Homo sapiens) (UniProt P04150); assay: qHTS assay for small molecule antagonists of glucocorticoid receptor signaling (AID 588533; active = well fitted inhibition curve with a large enough effect in the signal ratio, with a control signal flat, not every such curve was filed as active; the % refers to the signal ratio;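 also: cells stimulated with 2 nM dexamethasone as agonist; % is scaled to controls: 0 for no effect and ±100 for the full control effect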)
Method in brief: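 Antagonist-mode qHTS: compound titrations added to GRE-bla HeLa cells, then dexamethasone 2 nM final; 18 h, 37 C. CCF4 FRET fluorescence normalized to dexamethasone and DMSO; IC50 from Hill fit.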

[8] = target: Androgen receptor (Homo sapiens) (UniProt P10275); assay: qHTS assay for small molecule agonists of androgen receptor signaling (AID 588515; active = well fitted curve in the direction sought with a large enough effect in the signal ratio, with a control signal flat; the % refers to the signal ratio; also: % is scaled to controls: 0 for no effect and ±100 for the full control effect); details: AR-UAS-bla HEK293, beta-lactamase ratio, agonist 16 h; activation: stronger effect = higher value
Method in brief: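 EC50 and efficacy came from Hill fits of titrations (up to 92 uM) normalized to 30 nM R1881 as 100% and DMSO as 0%. Compound exposure was 16 h at 37 C on AR-UAS-bla HEK293 cells, with a 405/460/530 nm CCF4 fluorescence read.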

[9] = target: Androgen receptor (Homo sapiens) (UniProt P10275); assay: qHTS assay for small molecule antagonists of androgen receptor signaling (AID 588516; active = well fitted curve in the direction sought with a large enough effect in the signal ratio, with a control signal flat, not every such curve was filed as active; the % refers to the signal ratio; also: % is scaled to controls: 0 for no effect and ±100 for the full control effect)
Method in brief: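 AR-UAS-bla GripTite HEK 293 cells (2000/well) treated with compound titrations plus 10 nM R1881 for 16 h at 37C. Beta-lactamase read by CCF4 FRET (460/530 nm); IC50 from Hill fits, normalized to R1881 and DMSO control wells.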

[10] = target: Bile acid receptor (Homo sapiens) (UniProt Q96RI1); assay: qHTS assay for small molecule antagonists of farnesoid X receptor signaling (AID 588526); also: % is scaled to controls: 0 for no effect and ±100 for the full control effect
Method in brief: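 Concentration-response titrations were fitted to the Hill equation for half-maximal inhibition and maximal response, with data normalised to 50 uM chenodeoxycholic acid and DMSO control wells. Cells: FXR-UAS-bla HEK293T, dialyzed FBS.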

Chain of Estrogen receptor (Homo sapiens) (P03372 whole entry, looked up): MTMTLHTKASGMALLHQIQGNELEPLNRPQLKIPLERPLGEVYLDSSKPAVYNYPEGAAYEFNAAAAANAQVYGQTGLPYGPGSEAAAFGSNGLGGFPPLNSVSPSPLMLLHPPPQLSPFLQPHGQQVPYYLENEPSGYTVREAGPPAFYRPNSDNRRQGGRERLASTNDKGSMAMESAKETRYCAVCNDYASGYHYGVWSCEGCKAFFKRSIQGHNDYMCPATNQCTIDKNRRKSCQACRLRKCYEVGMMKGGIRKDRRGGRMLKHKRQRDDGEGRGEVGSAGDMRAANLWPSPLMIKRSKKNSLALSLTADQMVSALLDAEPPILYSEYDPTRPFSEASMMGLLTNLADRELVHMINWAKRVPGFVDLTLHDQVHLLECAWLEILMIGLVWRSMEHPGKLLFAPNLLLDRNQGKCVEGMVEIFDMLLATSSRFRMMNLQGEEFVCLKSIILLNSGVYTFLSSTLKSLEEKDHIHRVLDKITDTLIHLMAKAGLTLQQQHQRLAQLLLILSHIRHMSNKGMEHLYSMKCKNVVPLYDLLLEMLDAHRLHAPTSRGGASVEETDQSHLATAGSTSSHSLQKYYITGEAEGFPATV
Chain of Glucocorticoid receptor (Homo sapiens) (P04150 whole entry, looked up): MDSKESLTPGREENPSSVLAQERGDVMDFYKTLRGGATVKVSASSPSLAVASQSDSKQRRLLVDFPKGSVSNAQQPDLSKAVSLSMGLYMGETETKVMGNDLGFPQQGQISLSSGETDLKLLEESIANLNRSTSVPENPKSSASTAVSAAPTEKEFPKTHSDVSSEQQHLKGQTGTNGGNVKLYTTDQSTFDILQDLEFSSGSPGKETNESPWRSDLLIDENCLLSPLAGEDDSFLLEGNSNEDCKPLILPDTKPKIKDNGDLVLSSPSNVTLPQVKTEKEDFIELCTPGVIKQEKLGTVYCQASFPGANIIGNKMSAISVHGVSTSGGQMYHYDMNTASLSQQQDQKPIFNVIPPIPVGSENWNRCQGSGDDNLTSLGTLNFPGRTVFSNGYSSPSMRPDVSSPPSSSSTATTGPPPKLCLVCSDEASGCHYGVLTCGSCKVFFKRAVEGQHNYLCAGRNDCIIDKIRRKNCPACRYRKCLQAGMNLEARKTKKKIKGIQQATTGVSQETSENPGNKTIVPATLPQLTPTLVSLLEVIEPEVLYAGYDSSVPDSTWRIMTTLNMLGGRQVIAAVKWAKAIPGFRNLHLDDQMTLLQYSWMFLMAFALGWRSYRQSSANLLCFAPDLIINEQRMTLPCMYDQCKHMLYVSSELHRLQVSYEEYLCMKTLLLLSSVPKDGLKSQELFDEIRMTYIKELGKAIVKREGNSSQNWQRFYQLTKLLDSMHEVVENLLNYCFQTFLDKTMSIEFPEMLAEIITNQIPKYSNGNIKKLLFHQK
Chain of Peroxisome proliferator-activated receptor gamma (Homo sapiens) (P37231 whole entry, looked up): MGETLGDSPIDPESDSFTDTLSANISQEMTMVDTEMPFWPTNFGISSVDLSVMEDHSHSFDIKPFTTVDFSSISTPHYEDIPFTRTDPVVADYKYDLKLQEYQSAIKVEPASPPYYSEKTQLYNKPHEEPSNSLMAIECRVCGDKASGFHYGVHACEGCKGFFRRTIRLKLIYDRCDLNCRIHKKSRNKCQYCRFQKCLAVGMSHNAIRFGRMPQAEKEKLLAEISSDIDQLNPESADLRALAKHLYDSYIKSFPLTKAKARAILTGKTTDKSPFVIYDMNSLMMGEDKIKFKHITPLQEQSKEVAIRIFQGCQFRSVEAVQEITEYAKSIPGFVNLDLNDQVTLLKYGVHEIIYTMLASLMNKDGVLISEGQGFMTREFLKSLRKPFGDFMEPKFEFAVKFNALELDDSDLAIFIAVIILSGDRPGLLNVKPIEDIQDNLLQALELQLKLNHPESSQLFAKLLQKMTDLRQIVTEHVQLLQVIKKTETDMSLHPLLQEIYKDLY
Chain of Bile acid receptor (Homo sapiens) (Q96RI1 whole entry, looked up): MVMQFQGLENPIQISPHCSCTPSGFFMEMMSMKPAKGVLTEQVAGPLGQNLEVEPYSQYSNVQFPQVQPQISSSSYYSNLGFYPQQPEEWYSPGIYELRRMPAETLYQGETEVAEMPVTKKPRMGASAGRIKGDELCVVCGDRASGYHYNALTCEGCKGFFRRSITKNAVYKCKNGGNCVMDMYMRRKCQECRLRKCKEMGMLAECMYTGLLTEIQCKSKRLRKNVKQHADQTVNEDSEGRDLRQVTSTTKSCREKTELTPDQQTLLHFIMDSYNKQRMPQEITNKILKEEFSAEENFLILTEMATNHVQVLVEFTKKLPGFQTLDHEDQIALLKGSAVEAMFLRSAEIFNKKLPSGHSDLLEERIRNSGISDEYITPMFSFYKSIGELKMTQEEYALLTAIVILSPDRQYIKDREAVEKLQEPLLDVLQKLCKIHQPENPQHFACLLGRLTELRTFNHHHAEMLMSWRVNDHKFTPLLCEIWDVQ
Chain of Androgen receptor (Homo sapiens) (P10275 whole entry, looked up): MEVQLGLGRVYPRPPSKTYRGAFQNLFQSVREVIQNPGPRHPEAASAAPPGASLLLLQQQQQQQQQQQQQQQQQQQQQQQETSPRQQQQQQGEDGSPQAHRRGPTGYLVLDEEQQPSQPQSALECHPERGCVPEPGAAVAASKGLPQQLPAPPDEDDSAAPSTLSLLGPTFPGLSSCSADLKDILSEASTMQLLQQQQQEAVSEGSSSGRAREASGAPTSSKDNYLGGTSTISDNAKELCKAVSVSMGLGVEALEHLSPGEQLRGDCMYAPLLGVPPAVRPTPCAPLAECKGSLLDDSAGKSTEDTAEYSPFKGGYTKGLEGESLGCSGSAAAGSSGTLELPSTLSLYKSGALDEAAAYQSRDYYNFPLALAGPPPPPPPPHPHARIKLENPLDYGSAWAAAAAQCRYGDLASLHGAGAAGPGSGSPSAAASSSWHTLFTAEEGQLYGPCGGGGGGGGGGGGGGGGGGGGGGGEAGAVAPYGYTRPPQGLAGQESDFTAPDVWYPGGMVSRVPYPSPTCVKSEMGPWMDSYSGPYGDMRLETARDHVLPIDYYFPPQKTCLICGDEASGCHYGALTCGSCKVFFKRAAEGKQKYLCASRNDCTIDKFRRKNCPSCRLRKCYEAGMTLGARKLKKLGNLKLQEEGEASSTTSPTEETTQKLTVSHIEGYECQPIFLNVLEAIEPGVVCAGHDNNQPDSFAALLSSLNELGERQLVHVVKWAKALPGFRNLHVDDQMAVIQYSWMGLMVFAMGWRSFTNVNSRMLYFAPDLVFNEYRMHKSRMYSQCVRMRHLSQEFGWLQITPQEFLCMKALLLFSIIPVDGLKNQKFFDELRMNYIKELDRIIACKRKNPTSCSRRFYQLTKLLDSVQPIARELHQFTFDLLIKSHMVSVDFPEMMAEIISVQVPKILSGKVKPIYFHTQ

CCCCOCCOCCOCCO
inactive: Potency [1] | Potency [2] | outcome [3] | Potency [4] | Potency [5]

CC1(C)C(=O)NC(=O)N1CO
inactive: Potency [1] | activation [6] -5.05% | Potency [7]

CSC(=O)c1cccc2nnsc12
inactive: Potency [1] | activation [8] -3.36% | outcome [9] | outcome [3] | Potency [4]

CC1(C)C(C=C(Cl)Cl)[C@H]1C(=O)OCc1cccc(Oc2ccccc2)c1 (stereo partly specified)
inactive: Potency [1] | activation [8] -0.893% | outcome [9]

CC(C)(C)c1n[nH]c(=O)n(N)c1=O
inactive: Potency [1] | activation [8] 8.74% | outcome [9] | Potency [10] | activation [6] 14.6% | Potency [7] | Potency [4] | Potency [5]

C[Si](C)(C)N[Si](C)(C)C
inactive: Potency [1] | activation [6] -9.44% | Potency [7] | outcome [3] | Potency [4]

NCCCCCCCCCCC(=O)O
inactive: Potency [1] | activation [8] 0.655% | outcome [9] | Potency [7] | outcome [3] | Potency [4]

CCOC(=O)COc1cc(-n2ncc(C(F)(F)F)c(C)c2=O)c(F)cc1Cl
inactive: Potency [1] | activation [8] -1.68% | activation [6] 13.3% | outcome [3] | Potency [4]

CN(C)c1nc(=O)n(C2CCC(O)CC2)c(=O)n1C (stereo unspecified)
inactive: Potency [2] | activation [8] 6.02% | outcome [9] | Potency [10] | Potency [7] | outcome [3] | Potency [4] | Potency [5]

C[Si]1(C)N[Si](C)(C)N[Si](C)(C)N1
inactive: Potency [1] | Potency [2]

Cc1ccc(C(C)(C)C)c(O)c1
inactive: Potency [1] | Potency [10] | Potency [4] | Potency [5]

COC(=O)c1ccc(C(=O)OC)cc1
inactive: Potency [1] | Potency [2] | outcome [3] | Potency [4] | Potency [5]

CCC(=O)C1C(=O)CC(C(=O)O)CC1=O (stereo unspecified)
inactive: Potency [1] | activation [8] -3.36% | Potency [10] | activation [6] 6.99% | outcome [3] | Potency [4]

OCCC(F)(F)C(F)(F)C(F)(F)C(F)(F)C(F)(F)C(F)(F)C(F)(F)C(F)(F)F
inactive: Potency [1] | activation [8] 13.8% | Potency [5]

CCCCCCCCCCCCCCO
inactive: Potency [1] | Potency [2] | outcome [3] | Potency [5]

CSc1ccc(Cl)cc1
inactive: Potency [2] | activation [8] -7.93% | outcome [9] | Potency [10] | activation [6] -2.12% | Potency [7] | outcome [3] | Potency [4] | Potency [5]

CCCCCCCCCCCCCCCCN(C)C
inactive: Potency [1] | activation [8] 8.77% | outcome [9] | activation [6] -11.7% | Potency [7] | Potency [5]

Brc1ccc(Br)c(Br)c1
inactive: Potency [1] | Potency [2] | outcome [3] | Potency [4] | Potency [5]

CC(C)(C)c1ccc(O)c(C(C)(C)C)c1
inactive: Potency [1] | Potency [10] | activation [6] -9.25% | Potency [7] | outcome [3] | Potency [4]

Cc1ccc(N=Nc2c(O)ccc3ccccc23)c([N+](=O)[O-])c1
inactive: Potency [2] | activation [8] 8.82% | outcome [9] | Potency [10] | Potency [7]
active: Potency [5] 24.3 µM

CCCCCCCCC(=O)O
inactive: Potency [1] | activation [6] 1.63% | Potency [7]

CO/N=C1\C[C@]2(C[C@@H]3C[C@@H](C/C=C(\C)C[C@@H](C)/C=C/C=C4\CO[C@@H]5[C@H](O)C(C)=C[C@@H](C(=O)O3)[C@]45O)O2)O[C@H](/C(C)=C/C(C)C)[C@H]1C
active: Potency [1] 7.94 µM [inhibitor]

CCCCCCCCCCCCO
inactive: Potency [1] | outcome [3]

COc1ccccc1NC(=O)CC(C)=O
inactive: Potency [1] | outcome [3] | Potency [5]

CC1COCc2cc3c(cc21)C(C)(C)C(C)C3(C)C (stereo unspecified)
active: Potency [2] 11.2 µM
inactive: activation [8] 12.8% | outcome [9] | Potency [10] | activation [6] 13.9% | Potency [7] | outcome [3] | Potency [5]

CC(C)CCCCCCc1ccc(OCCOCCO)cc1
active: Potency [1] 28.2 µM [inhibitor]

CCCOC(=O)c1ccc(C(=O)OCCC)nc1
inactive: Potency [1] | activation [8] -11.4% | outcome [9] | Potency [10] | outcome [3] | Potency [4]

CCCCCCCCCCCC(=O)N(C)CC(=O)O
inactive: Potency [1] | Potency [2]

CC(=O)OC1CCC(C(C)(C)C)CC1 (stereo unspecified)
inactive: Potency [1] | activation [8] 3% | outcome [9] | activation [6] -9.53% | Potency [7] | Potency [5]

O=C(O)C(Oc1ccc(Cl)cc1)Oc1ccc(Cl)cc1
inactive: Potency [2] | activation [8] -5.73% | outcome [9] | Potency [10] | activation [6] -6.89% | Potency [7] | Potency [5]

O=S(=O)(O)c1cc(S(=O)(=O)O)c2c(N=Nc3ccccc3)c(O)ccc2c1
inactive: Potency [1] | Potency [10] | Potency [7] | Potency [5]

Cc1ccc(Cl)cc1Cl
inactive: Potency [1] | activation [6] -2.65% | Potency [7] | Potency [5]
